# Assay results reported in PubChem BioAssay.
# Target: Streptavidin (Streptomyces avidinii) (UniProt P22629)
# Assay: compounds binding control protein streptavidin – biophysical, small-molecule microarray, 635/667 nm fluorescence, artefact control for SMM compound annotation, primary screen (AID 1147);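 also: signal reflects streptavidin binding to arrayed compounds as a control protein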
# Conditions: higher = more signal
# Chain of Streptavidin (Streptomyces avidinii) (P22629 whole entry, looked up): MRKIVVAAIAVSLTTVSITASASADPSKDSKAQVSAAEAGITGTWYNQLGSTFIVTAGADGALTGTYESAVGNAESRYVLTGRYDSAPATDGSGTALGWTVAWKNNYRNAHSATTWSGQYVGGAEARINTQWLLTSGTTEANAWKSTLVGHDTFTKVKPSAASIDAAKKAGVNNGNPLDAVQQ
row,Structure (SMILES),composite z-score
1,CC(=O)OC[C@H]1O[C@@H](ON=C(C)C)[C@H](OC(C)=O)[C@@H](OC(C)=O)[C@@H]1OC(C)=O,-1.26
2,CC(C)=CCCC(C)=CCON=C1[C@H]2CCn3c(=O)n(-c4ccccc4)c(=O)n3[C@H]2[C@H](O)[C@@H]2O[C@H]12,1.07
3,COC(=O)CC=C[C@@H](C)[C@@H](C=NOC[C@@H](C)[C@H](OCc1ccccc1)C(C)C)OC,-0.437
4,CCOC(=O)CCN1C(=O)[C@H]2[C@H]3[C@H](O)[C@H](O)CC(=NO[C@@H]4O[C@H](CO)[C@@H](O)[C@H](O)[C@H]4O)[C@@H]3CC[C@H]2C1=O,0.036
5,COC(=O)[C@H](C)NC(=O)CCC1CC(OC(=O)NCc2ccc3c(c2)OCO3)CC2(CCCC(COC(=O)NCCc3ccc(Cl)cc3)O2)O1 (some centres not stated),-0.334
6,CC(CCN1CCCc2nc(C)c(C)cc21)=NOC[C@@H](O)COCc1ccco1,0.0849
7,CC(CCN1CCCCc2nc(C)c(C)cc21)=NO[C@@H](C)c1cc(-c2c(C)cc(C)cc2C)no1,-1.23
8,C[C@H]1CC[C@@H](C(=O)O)N[C@@H]1c1ccc(C#Cc2ccccc2)cc1,2.04
9,COc1ccc(O[C@H]2C=C[C@@H](c3ccccc3)O[C@@H]2COC(=O)NCc2cccc3ccccc23)cc1,0.493
10,CC(C)CON=C1C[C@@H](O)[C@@H](O)[C@@H]2[C@@H]3C(=O)N(C(C)(C)C)C(=O)[C@@H]3CC[C@@H]12,0.0099
11,CC(C)CON=C1[C@H]2CCn3c(=O)n(C)c(=O)n3[C@H]2[C@H](O)[C@@H]2O[C@H]12,0.212
12,CCOC(=O)CCN1C(=O)[C@H]2[C@H]3[C@H](O)[C@H](O)CC(=O)[C@@H]3CC[C@H]2C1=O,0.182
13,CC1(C)O[C@H]2OC([C@H](O)CON3C(=O)c4ccccc4C3=O)[C@H](O)[C@H]2O1 (some centres not stated),-0.467
14,COc1cccc([C@H](O)Cn2cc(-c3ccc(CON=C(C)C)cc3)nn2)c1,-0.207
15,COCC#Cc1ccc([C@@H]2N[C@H](C(=O)O)CC[C@H]2C)cc1,0.0402
16,O=C1C[C@H](c2ccccc2)[C@H](c2ccc(Br)cc2)O1,0.521
17,CCCNC(=O)OC[C@H]1O[C@H](CCON=C[C@@H](NS(=O)(=O)c2ccc(C)cc2)[C@H](C)C=CCC(=O)OC)C=C[C@@H]1Oc1ccc(OC)cc1,-0.0974
18,CCOC(=O)[C@H](Cc1ccccc1)NC(=O)CCC1CC(OC(=O)NCCc2ccc(F)cc2)CC2(CCCC(COC(=O)NCCOc3ccccc3)O2)O1 (some centres not stated),0.751

row,Structure (SMILES),composite z-score
1,C=CC[C@@H]1C=C[C@H](Oc2ccc(C)cc2)[C@@H](COC(=O)NCc2cccc3ccccc23)O1,-0.142
2,O=C1C2=CC[C@H]3C(=O)N(C[C@@H]4CCCO4)C(=O)[C@H]3[C@H]2[C@H](O)[C@@H]2O[C@H]12,0.19
3,CSCC[C@@H]1NC(=O)CC=C[C@@H](C)COC(=O)[C@H](C)COC1=O,-0.918
4,COC(=O)[C@H](Cc1ccccc1)NC(=O)[C@@H](C)CO,0.311
5,O=C1[C@H]2[C@H]3[C@H](O)[C@H](O)CC(=NOCc4ccccc4)[C@@H]3CC[C@H]2C(=O)N1c1cccc(Oc2ccccc2)c1,0.0831
6,CC(C)C(=O)N[C@H]1CCCN1C(=O)C=Cc1ccccc1,0.111
7,CCN1C(=O)[C@H]2[C@H]3[C@H](O)[C@H](O)CC(=NOCC(C)C)[C@H]3CC[C@H]2C1=O,0.342
8,C#CCCCON=C1[C@H]2CCn3c(=O)n(Cc4cc5c(cc4Cl)OCO5)c(=O)n3[C@H]2[C@H](O)[C@@H]2O[C@H]12,0.23
9,COC(=O)[C@H](C)NC(=O)CCC1CC(OC(=O)NCc2cccc3ccccc23)CC2(CCCC(COC(=O)NCCOc3ccccc3)O2)O1 (some centres not stated),0.688
10,CO[C@H]1COC(=O)CC=C[C@@H](C)COC(=O)[C@H]2CCCN2C(=O)CC=C[C@H]1C,-0.547
11,O=C1C[C@@H](O)[C@@H](O)[C@@H]2[C@@H]3C(=O)N(C4CCCCC4)C(=O)[C@@H]3CC[C@@H]12,0.148
12,CN1CCc2nc(-c3ccccc3)c(-c3ccccc3)cc2C1,0.0666
13,CC(CCC(=O)OC[C@H]1O[C@H](C#Cc2ccccc2)C=C[C@@H]1Oc1ccc(C)cc1)=NOC(C)CN1CCCCc2nc(C)c(C)cc21 (some centres not stated),-0.0512
14,CO[C@@H]1C=CCC(=O)N[C@@H](C)C(=O)OC[C@@H](OC)[C@H](C)C=CCC(=O)OC[C@H]1C,-0.477
15,CO[C@@H]1[C@H](O)CO[C@H]1C=Cc1ccccc1,-0.223
16,CO[C@H]1COC(=O)[C@H](CCSC)NC(=O)CC=C[C@@H](C)[C@H](OC)COC(=O)[C@@H](OCc2ccccc2)C=C[C@@H]1C,-0.0966
17,COc1ccc(OC[C@H]2CN3[C@@H](CC[C@@H](C)[C@@H]3c3ccc(Br)cc3)C(=O)O2)cc1,0.169
18,COc1ccc(O[C@H]2C=C[C@@H](c3ccccc3)O[C@@H]2CO)cc1,0.145

# Test system: not listed separately
# Assay: probe aInhba binding on compound microarray – biochemical, small-molecule microarray, 635/667 nm fluorescence, primary screen (AID 1148);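 also: score merges 667nm spot fluorescence with signal-to-noise for antibody binding to printed compounds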
# Conditions: higher = more signal
row,Structure (SMILES),composite z-score
1,CC(=O)OC[C@H]1O[C@@H](ON=C(C)C)[C@H](OC(C)=O)[C@@H](OC(C)=O)[C@@H]1OC(C)=O,-0.0695
2,CC(C)=CCCC(C)=CCON=C1[C@H]2CCn3c(=O)n(-c4ccccc4)c(=O)n3[C@H]2[C@H](O)[C@@H]2O[C@H]12,0.0319
3,COC(=O)CC=C[C@@H](C)[C@@H](C=NOC[C@@H](C)[C@H](OCc1ccccc1)C(C)C)OC,-0.161
4,CCOC(=O)CCN1C(=O)[C@H]2[C@H]3[C@H](O)[C@H](O)CC(=NO[C@@H]4O[C@H](CO)[C@@H](O)[C@H](O)[C@H]4O)[C@@H]3CC[C@H]2C1=O,0.0173
5,COC(=O)[C@H](C)NC(=O)CCC1CC(OC(=O)NCc2ccc3c(c2)OCO3)CC2(CCCC(COC(=O)NCCc3ccc(Cl)cc3)O2)O1 (some centres not stated),-0.159
6,CC(CCN1CCCc2nc(C)c(C)cc21)=NOC[C@@H](O)COCc1ccco1,1.26
7,CC(CCN1CCCCc2nc(C)c(C)cc21)=NO[C@@H](C)c1cc(-c2c(C)cc(C)cc2C)no1,-0.211
8,C[C@H]1CC[C@@H](C(=O)O)N[C@@H]1c1ccc(C#Cc2ccccc2)cc1,-0.0403
9,COc1ccc(O[C@H]2C=C[C@@H](c3ccccc3)O[C@@H]2COC(=O)NCc2cccc3ccccc23)cc1,-0.218
10,CC(C)CON=C1C[C@@H](O)[C@@H](O)[C@@H]2[C@@H]3C(=O)N(C(C)(C)C)C(=O)[C@@H]3CC[C@@H]12,-0.261
11,CC(C)CON=C1[C@H]2CCn3c(=O)n(C)c(=O)n3[C@H]2[C@H](O)[C@@H]2O[C@H]12,-0.0405
12,CCOC(=O)CCN1C(=O)[C@H]2[C@H]3[C@H](O)[C@H](O)CC(=O)[C@@H]3CC[C@H]2C1=O,-0.179
13,CC1(C)O[C@H]2OC([C@H](O)CON3C(=O)c4ccccc4C3=O)[C@H](O)[C@H]2O1 (some centres not stated),0.0319
14,COc1cccc([C@H](O)Cn2cc(-c3ccc(CON=C(C)C)cc3)nn2)c1,0.0082
15,COCC#Cc1ccc([C@@H]2N[C@H](C(=O)O)CC[C@H]2C)cc1,-0.024
16,O=C1C[C@H](c2ccccc2)[C@H](c2ccc(Br)cc2)O1,-0.128
17,CCCNC(=O)OC[C@H]1O[C@H](CCON=C[C@@H](NS(=O)(=O)c2ccc(C)cc2)[C@H](C)C=CCC(=O)OC)C=C[C@@H]1Oc1ccc(OC)cc1,0.316
18,CCOC(=O)[C@H](Cc1ccccc1)NC(=O)CCC1CC(OC(=O)NCCc2ccc(F)cc2)CC2(CCCC(COC(=O)NCCOc3ccccc3)O2)O1 (some centres not stated),-0.0762

row,Structure (SMILES),composite z-score
1,C=CC[C@@H]1C=C[C@H](Oc2ccc(C)cc2)[C@@H](COC(=O)NCc2cccc3ccccc23)O1,-0.156
2,O=C1C2=CC[C@H]3C(=O)N(C[C@@H]4CCCO4)C(=O)[C@H]3[C@H]2[C@H](O)[C@@H]2O[C@H]12,-0.12
3,CSCC[C@@H]1NC(=O)CC=C[C@@H](C)COC(=O)[C@H](C)COC1=O,-0.17
4,COC(=O)[C@H](Cc1ccccc1)NC(=O)[C@@H](C)CO,0.284
5,O=C1[C@H]2[C@H]3[C@H](O)[C@H](O)CC(=NOCc4ccccc4)[C@@H]3CC[C@H]2C(=O)N1c1cccc(Oc2ccccc2)c1,-0.024
6,CC(C)C(=O)N[C@H]1CCCN1C(=O)C=Cc1ccccc1,0.0173
7,CCN1C(=O)[C@H]2[C@H]3[C@H](O)[C@H](O)CC(=NOCC(C)C)[C@H]3CC[C@H]2C1=O,-0.0774
8,C#CCCCON=C1[C@H]2CCn3c(=O)n(Cc4cc5c(cc4Cl)OCO5)c(=O)n3[C@H]2[C@H](O)[C@@H]2O[C@H]12,-0.0375
9,COC(=O)[C@H](C)NC(=O)CCC1CC(OC(=O)NCc2cccc3ccccc23)CC2(CCCC(COC(=O)NCCOc3ccccc3)O2)O1 (some centres not stated),-0.025
10,CO[C@H]1COC(=O)CC=C[C@@H](C)COC(=O)[C@H]2CCCN2C(=O)CC=C[C@H]1C,-0.108
11,O=C1C[C@@H](O)[C@@H](O)[C@@H]2[C@@H]3C(=O)N(C4CCCCC4)C(=O)[C@@H]3CC[C@@H]12,-0.145
12,CN1CCc2nc(-c3ccccc3)c(-c3ccccc3)cc2C1,-0.176
13,CC(CCC(=O)OC[C@H]1O[C@H](C#Cc2ccccc2)C=C[C@@H]1Oc1ccc(C)cc1)=NOC(C)CN1CCCCc2nc(C)c(C)cc21 (some centres not stated),-0.246
14,CO[C@@H]1C=CCC(=O)N[C@@H](C)C(=O)OC[C@@H](OC)[C@H](C)C=CCC(=O)OC[C@H]1C,-0.157
15,CO[C@@H]1[C@H](O)CO[C@H]1C=Cc1ccccc1,-0.182
16,CO[C@H]1COC(=O)[C@H](CCSC)NC(=O)CC=C[C@@H](C)[C@H](OC)COC(=O)[C@@H](OCc2ccccc2)C=C[C@@H]1C,-0.101
17,COc1ccc(OC[C@H]2CN3[C@@H](CC[C@@H](C)[C@@H]3c3ccc(Br)cc3)C(=O)O2)cc1,-0.2
18,COc1ccc(O[C@H]2C=C[C@@H](c3ccccc3)O[C@@H]2CO)cc1,-0.0412
